PubChem BioAssay AID1508602 (The Scripps Research Institute Molecular Screening Center, 2020)
In all, about 650,000 compounds went through this assay and about 6,800 (1%) were called active. Many of the other results were omitted from the sample, so actives are more common in it than they were. A number with no mark means an inactive call. Cut-off read from the data, not from the text of the source: active = activation above about 4.9%; inactive = the rest.

These compounds were tested against G-protein coupled receptor 151 (Homo sapiens) (UniProt Q8TDV0) (assay: activators of human GPR151, primary screen, cell-based, PathHunter beta-arrestin, luminescence (AID 1508602;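 note: 0% = median of compound wells and 100% = cells with positive control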)). Settings: PathHunter beta-arrestin GPR151 cells, at 11.2 µM, stronger effect = higher value.
Chain of G-protein coupled receptor 151 (Homo sapiens) (Q8TDV0 whole entry, looked up): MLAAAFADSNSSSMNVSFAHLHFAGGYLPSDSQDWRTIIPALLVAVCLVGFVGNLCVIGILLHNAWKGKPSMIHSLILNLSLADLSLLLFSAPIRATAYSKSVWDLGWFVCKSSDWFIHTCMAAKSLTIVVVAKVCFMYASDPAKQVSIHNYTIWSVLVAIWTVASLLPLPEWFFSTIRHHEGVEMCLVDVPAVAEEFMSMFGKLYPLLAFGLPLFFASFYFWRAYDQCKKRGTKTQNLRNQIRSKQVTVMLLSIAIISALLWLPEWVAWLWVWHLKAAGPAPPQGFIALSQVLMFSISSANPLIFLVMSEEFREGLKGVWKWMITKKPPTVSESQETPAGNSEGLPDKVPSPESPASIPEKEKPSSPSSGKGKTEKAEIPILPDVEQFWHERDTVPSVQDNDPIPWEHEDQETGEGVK

First: CCOCCCNC(=O)/C(C#N)=C/c1c(Oc2ccc(CC)cc2)nc2ccccn2c1=O
Second: COc1ccc(CCNC(=O)c2ccccc2C(=O)O)cc1OC
The activation of the first is lower: -7.56% for the first, -1.14% for the second.

Going from `CCN(CC)c1ccc(CN2C[C@@H](NCc3ccc4ccccc4c3)C[C@H]2C(=O)NC)cc1` to `COc1ccc(CCNc2nc(-c3ccccc3)nc3c2ncn3C2CCCCC2)cc1`, the activation falls from 0.619% to 0.405%.

Compared with `CC1CCN(c2nc3ccc(C(=O)NCCCOC(C)C)cc3s2)CC1`, `CCCCN(C)CCCNC(=O)C1CCN(c2nc3ccc(OC)cc3s2)CC1` is lower in activation: -0.0522% for the first, -1.77% for the second.

Compared with `Cc1nn2c(N3CCNCC3)c3c(nc2c1-c1ccccc1)CCC3`, `COc1ccc(-n2c(SCC(=O)c3ccccc3)nc3sc4c(c3c2=O)CCCC4)cc1` is higher in activation: -1.05% for the first, -0.298% for the second.

First: Cn1c(=NC(=O)CN2C(=O)c3ccccc3C2=O)sc2cc(F)cc(F)c21
Second: O=S(=O)(c1ccc(F)cc1)N1CCN(Cc2ccccc2F)CC1
The activation of the first is lower: 0.254% for the first, 0.53% for the second.

First: c1cnc(Nc2nc(NCc3cccnc3)c3ncn(C4CCCCC4)c3n2)nc1
Second: FC(F)(F)c1ccc(Nc2nc(NC3CC3)c3ncn(C4CCCCC4)c3n2)cc1
The activation of the first is lower: -0.529% for the first, 0.642% for the second.

Going from `Cc1ccc(NC(=O)CCNS(=O)(=O)c2ccc3c(c2)c(=O)n(C)c(=O)n3C)nc1` to `CCCn1c(=O)c2c(nc3n(-c4ccc(C)cc4)c(C)c(C)n23)n(C)c1=O`, the activation rises from -0.3% to 3.26%.

Going from `Cc1ccc(NC(=O)CSc2nc3cc4c(cc3cc2C#N)OCCO4)cc1` to `Cc1ccc(NC(=O)CSc2nnc3sc4ccccc4n23)cc1`, the activation rises from -1.17% to -0.639%.

Going from `COc1ccc2cc(C#N)c(SC)nc2c1` to `CSC1=C(C#N)C(c2ccc(Cl)cc2Cl)CC(=O)N1` (configuration not stated), the activation falls from 0.673% to -1.96%.

First: CCN(CC)C(=O)Cn1cnc2sc(C(=O)NCc3ccc(Cl)cc3)c(C)c2c1=O
Second: CCCCc1ccc(NC(=O)CSc2nnc(C)s2)cc1
The activation of the first is higher: 0.437% for the first, 0.0157% for the second.

Going from `COCCNC(=O)c1cn(C[C@H]2CCCN(C(=O)c3conc3C)C2)nn1` to `COCCn1cc(C(=O)N2CCCCCC2)c2c3ccccc3n(C)c2c1=O`, the activation falls from 1.06% to 0.412%.

Going from `COc1ccc([C@H](O)[C@@H]2CCCN(C(=O)OC(C)(C)C)C2)cc1` to `CC(C)NS(=O)(=O)c1ccc(OCC(=O)NC2CCCCCC2)cc1`, the activation falls from 0.253% to -1.64%.

Going from `O=C(Nc1ccccc1)c1cnc(NCCN2CCOCC2)s1` to `CCn1c(C)c(CCC(=O)NN2CCOCC2)c(=O)n2nc(-c3ccccc3OC)cc12`, the activation rises from -2.52% to -0.283%.

First: COc1ccccc1C1C(C#N)=C(N)Oc2n[nH]c(-c3ccc4ccccc4c3)c21 (configuration not stated)
Second: COc1ccccc1N1CCN(C(=O)c2cc(-c3ccc(Cl)c(Cl)c3)nc3ccccc23)CC1
The activation of the first is higher: -0.23% for the first, -0.435% for the second.

Going from `COc1ccc(-c2nnc(SCC(=O)Nc3ccc(Br)cc3)nc2-c2ccc(OC)cc2)cc1` to `Cc1ccc(-c2nc3ccc(C(=O)NCCC4=CCCCC4)cc3nc2-c2ccc(C)cc2)cc1`, the activation rises from 1.77% to 4.13%.

Going from `CC(C)CC(=O)NC(=S)Nc1ccc(F)cc1F` to `OCCCNC(=S)Nc1ccccc1F`, the activation falls from 2.41% to 0.421%.

Going from `COc1ccccc1Cc1nc(-c2ccc(OC)c(OC)c2)no1` to `CCOc1ccccc1NC(=O)CCc1nc(-c2ccc(OC)c(OC)c2)no1`, the activation falls from 1.66% to -1.02%.

First: CC1CCCC(NC(=O)C2N(CCN3CCCCC3)C(=O)C3C(C(=O)Nc4cc(Cl)cc(Cl)c4)C4C=CC32O4)C1C (configuration not stated)
Second: COC(=O)c1cc(NC(=O)C2C3C=CC(C3)C2C(=O)O)cc(C(=O)OC)c1 (configuration not stated)
The activation of the first is higher: -0.312% for the first, -0.454% for the second.

Going from `COCCCNC(=O)c1nnc(-c2ccccc2)o1` to `Cc1ccccc1C(=O)NNC(=O)c1ccccc1F`, the activation falls from -0.472% to -3.61%.

First: CC(C)=CCC/C(C)=C/C=N/Nc1ccc(S(N)(=O)=O)cc1[N+](=O)[O-]
Second: COc1ccc([N+](=O)[O-])cc1NC(=O)c1cccc(Cl)c1Cl
The activation of the first is higher: 1% for the first, -1.48% for the second.

Compared with `COc1cc(C(=O)Nc2c3c(nn2-c2ccc(F)cc2)CSC3)cc(OC)c1OC`, `COc1cc(CN2CCN(C3CCCC3)C(CCO)C2)cc(OC)c1OC` (configuration not stated) is lower in activation: 1.91% for the first, -0.445% for the second.

Compared with `Cn1c(CNc2ccc(F)cc2)c(C#N)c2ccccc21`, `Cc1ccc(NCc2ccccc2CO)cc1` is lower in activation: 0.294% for the first, -5.47% for the second.

First: C=CCSc1nc2c(c(=O)n1CC1CCCC1)C1(CCCC1)Cc1ccccc1-2
Second: O=c1c2c([nH]c(=S)n1Cc1ccco1)-c1ccccc1CC21CCCCC1
The activation of the first is higher: 0.419% for the first, -0.102% for the second.

Compared with `CC(C)(C)C(=O)/C=C/c1ccccc1O`, `O=C(O)COc1ccc(NC(=O)/C=C/c2ccco2)cc1` is higher in activation: 0.824% for the first, 3.09% for the second.

Going from `CC(C)N(CCNC(=O)c1cccc(-c2cccs2)n1)C(C)C` to `CC(C)(C)c1ccc(S(=O)CC(O)CSc2nc(-c3cccs3)cc(-c3ccccc3)c2C#N)cc1` (configuration not stated), the activation rises from -1.28% to 0.807%.

Compared with `CCc1ccc(NC(=O)CN2C(=O)CSC(C)C2=O)cc1` (configuration not stated), `CCOc1ccc(NC(=O)CSC2=C(C#N)C(c3ccc(Cl)cc3Cl)CC(=O)N2)cc1` (configuration not stated) is lower in activation: -0.109% for the first, -1.43% for the second.

Compared with `O=C(O)C1CC=C(Cl)CC1C(=O)Nc1cccc([N+](=O)[O-])c1` (configuration not stated), `CCCCOC(=O)c1ccc(NC(=O)C2C3C=CC(O3)C2C(=O)O)cc1` (configuration not stated) is lower in activation: -0.78% for the first, -1.25% for the second.

Compared with `CCN1CCN(C(=O)C(C)Oc2ccc(Cl)cc2Cl)CC1` (configuration not stated), `Cc1ccc(C(C)C)c(OCCN2CCNCC2)c1` is higher in activation: -0.795% for the first, 0.889% for the second.

Compared with `CCOC(=O)c1ccc(-n2c(C)c(C)n3c4c(=O)n(CC)c(=O)n(C)c4nc23)cc1`, `Cc1cc(C)c2c(=O)[nH]c(SCC(=O)c3ccc(F)cc3)nc2n1` is higher in activation: 1.57% for the first, 3.2% for the second.

First: CCCCC(CCCC)=N/N=C1\NC(=O)C(CC(=O)O)S1 (configuration not stated)
Second: CCC(=O)Nc1cc(-c2ccco2)nn1-c1nc(CC)cc(=O)[nH]1
The activation of the first is lower: -1.58% for the first, -0.772% for the second.

First: N#Cc1ccc(C(=O)OCC(=O)Nc2ccc3[nH]c(=O)[nH]c3c2)cc1
Second: COc1ccc(C(=O)N/N=C/c2ccc(O)c3ncccc23)cc1
The activation of the first is higher: 0.615% for the first, -2.28% for the second.

First: Cc1ccc(S(=O)(=O)N2CCN(Cc3ccc(F)cc3)CC2)cc1
Second: O=C(COc1ccc(S(=O)(=O)Nc2ccc(F)cc2)cc1)NC1CCCC1
The activation of the first is lower: -0.354% for the first, 1.64% for the second.

First: COc1ccc(NC(=O)C23CCC(C)(C(=O)C2)C3(C)C)c(OC)c1 (configuration not stated)
Second: CCCCSc1nc2sc3c(c2c(=O)n1-c1ccc(OC)cc1)CCCC3
The activation of the first is higher: 0.482% for the first, 0.438% for the second.

First: Oc1ccc(-c2n[nH]c(=S)o2)cc1
Second: Cc1csc(NC(=O)CSc2nnc(Cc3cccn3C)n2-c2ccccc2)n1
The activation of the first is lower: -2.2% for the first, 0.245% for the second.

First: O=c1c2c3c(sc2nc(SCc2cccc(Br)c2)n1-c1ccccc1)CCC3
Second: O=C1N=C(N2CCN(c3ccc([N+](=O)[O-])cc3)CC2)S/C1=C/c1ccccc1
The activation of the first is higher: 0.0499% for the first, -0.706% for the second.

Going from `Cc1ccc(S(=O)(=O)c2nnn3c2nc(NCc2ccco2)c2ccccc23)cc1` to `C=CCOc1ccc(/C=C2\C(=O)N(c3ccc([N+](=O)[O-])cc3)N=C2c2ccccc2)cc1`, the activation falls from -0.413% to -2.33%.

Going from `C=CCc1cc(C)ccc1OCCCn1ccnc1` to `O=[N+]([O-])c1ccc(-n2c(-c3ccccc3)nnc2-c2ccccc2)cc1`, the activation falls from 2.6% to -0.192%.

For `CCOCCCNC(=O)NC1CCN(c2nc3ccccc3s2)CC1`, the activation was 5.41% (active).
With `c1cncc(Nc2nc(NC3CC3)c3ncn(C4CCCCC4)c3n2)c1` the activation was 11.5% (active).
`Cc1ccc2cc(C#N)c(SCCO)nc2c1` was tested, and the activation was 6.39% (active).
In the case of `CC(C)(C)OC(=O)N1CCC[C@H](Cn2cc(C(=O)O)nn2)C1`, the activation is reported as 6.74% (active).
With `CC(C)C(=O)NC(=S)Nc1ccccc1F` the activation was 6.35% (active).
In the case of `COc1ccccc1NC(=O)NCc1nc(-c2ccc(OC)c(OC)c2)no1`, the activation is reported as 7.48% (active).
In the case of `OCc1ccccc1CNc1ccc(F)cc1`, the activation is reported as 10.3% (active).
In the case of `CC(C)CCSc1nc2c(c(=O)n1Cc1ccco1)C1(CCCCC1)Cc1ccccc1-2`, the activation is reported as 16.5% (active).
`CCCCc1ccc(NC(=O)CN2C(=O)C(C)SC(C)C2=O)cc1` (configuration not stated) was tested, and the activation was 6.11% (active).
For `C=CCSC1=C(C#N)C(c2ccc(Cl)cc2Cl)CC(=O)N1` (configuration not stated), the activation was 5.51% (active).
`COc1ccc([N+](=O)[O-])cc1NC(=O)C1CC(Cl)=CCC1C(=O)O` (configuration not stated) was tested, and the activation was 6.77% (active).
`CCc1ccc(-n2c(C)c(C)n3c4c(=O)n(CC)c(=O)n(C)c4nc23)cc1` was tested, and the activation was 5.92% (active).
`O=S(=O)(c1ccc(F)cc1)N1CCN(CCCc2ccccc2)CC1` was tested, and the activation was 5.43% (active).
For `COc1ccc(C(=O)CSc2nc3sc4c(c3c(=O)n2-c2ccc(Cl)cn2)CCCC4)c(F)c1`, the activation was 5.7% (active).
`CC(C)COC(=O)c1ccc(NC(=O)C2C3C=CC(C3)C2C(=O)O)cc1` (configuration not stated) was tested, and the activation was 6.08% (active).
In the case of `O=C(COc1ccc(S(=O)(=O)NCCc2ccccc2)cc1)NC1CC1`, the activation is reported as 5.83% (active).
`Cc1ccc(C(C)C)c(OCCCn2ccnc2)c1` was tested, and the activation was 4.92% (active).
In the case of `O=C1/C(=C\c2ccccc2)C(N2CCOCC2)=NN1c1ccc([N+](=O)[O-])cc1`, the activation is reported as 6.57% (active).
